Source: PubChem BioAssay (Broad Institute)
In the library only some 6.8% were active in any assay of this set; here they are far more common.
C diff growth: inhibitors of Clostridium difficile growth. Clostridium difficile clinical isolate growth, OD600, 24 h; hits give low values. growth activity, negative = inhibition, % at 16 µg/mL (by protocol). actives 0.25% (n = 86,000). AID 1259249;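 active = mean growth activity at or below -80% and every replicate also at or below -80%; inconclusive = mean at or below -80% but some replicate above -80%; inactive = mean growth activity above -80%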;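 also: 0% = DMSO wells and -100% = levofloxacin 16 µg/mL wells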
Pf Dd2 inh: inhibitors of Plasmodium falciparum Dd2 growth; P. falciparum Dd2 growth, SYBR Green, 72 h; hits give low values; activity change, % at 10 µM; actives 2.3% (n = 94,000); in the data active = activity change below about -80%; inconclusive = no clear call, values can overlap the other calls
T cruzi growth-1: T. cruzi proliferation inhibition; inhibition, % at 8.34 µM; T. cruzi beta-gal in NIH3T3, GalScreen luminescence, 90 h; AID 624255; actives 5.9% (n = 77,000);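 active = mean inhibition above about 93%, with at least 55% of replicates each passing it, limit read from the data, passing the limit was not always enough; inconclusive = only one of those two conditions holds; inactive = neither condition holds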
T cruzi growth-2: inhibitors of T. cruzi proliferation | actives 72% (n = 5,600) | T. cruzi beta-gal in NIH3T3, GalScreen luminescence, 90 h | shares compounds with T cruzi growth-1 | inhibition, % at 8.35 µM | AID 651739;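 active = mean replicate inhibition above about 95% and at least 55% of replicates individually reaching it, limit read from the data; inconclusive = only one of the two criteria is met; inactive = neither criterion is met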
T cruzi growth-3: blocks T. cruzi growth in NIH3T3 host cells; shares compounds with T cruzi growth-1; T. cruzi beta-gal in NIH3T3, GalScreen luminescence, 90 h; inhibition, % at 2.09 µM; actives 21% (n = 5,600);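 active = mean inhibition above about 95%, with at least 55% of replicates also reaching it, limit read from the data; inconclusive = meets just one of the two conditions; inactive = meets neither condition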;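 also: plate controls were neutral control median for no effect and positive control median for full effect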
NIH3T3 tox: NIH/3T3 (mouse) viability loss | shares compounds with T cruzi growth-1 | NIH/3T3 viability, CellTiter-Glo ATP luminescence, 90 h | cytotoxicity (signal decrease), % at 8.35 µM | actives 14% (n = 5,600) | AID 651742;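 active = mean signal decrease across replicates above about 35% based on untreated-well scatter, with enough replicates individually passing, limit read from the data; inconclusive = no rule stated though some were filed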;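 also: 0% = median of neutral control wells and 100% = median of positive control wells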
3T3 cytotox 2: NIH/3T3 (mouse) viability loss. actives 56% (n = 5,600). shares compounds with T cruzi growth-1. inhibition, % at 24.9 µM. NIH/3T3 viability, CellTiter-Glo ATP luminescence, 90 h;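 active = mean loss of cell viability signal at or above a set limit, and enough replicates individually reaching it; inconclusive = meets only the mean limit or only the replicate share; inactive = meets neither condition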;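 also: 0% = median of neutral control wells and 100% = median of positive control wells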
Starred values were filed as active, the others as inactive; ? = inconclusive; · = not tested or not shown.

SMILES	C diff growth	Pf Dd2 inh	T cruzi growth-1	T cruzi growth-2	T cruzi growth-3	NIH3T3 tox	3T3 cytotox 2
OC[C@@H]1[C@H](c2ccc(C3=CCCC3)cc2)[C@H]2CN(Cc3cncnc3)CCCCN12	-0.1	-26.6	?	88.0	69.0	13.8	45.8*
CS(=O)(=O)N1[C@@H](C#N)[C@H](c2ccc(C#CC3CCCC3)cc2)[C@@H]1CO	-6.1	17.3	?	80.3	16.0	-11.3	-1.4
COc1ccc(S(=O)(=O)N2CCCCN3[C@H](C2)[C@H](c2ccc(C#CC4CC4)cc2)[C@@H]3CO)cc1	41.9	16.1	123.5*	106.2*	72.8	15.2	-10.6
COCC#Cc1cnc2c(c1)C(=O)N([C@@H](C)CO)C[C@H](C)[C@H](CN(C)C(=O)Cc1ccncc1)O2	-1.1	41.4	-38.1	·	·	·	·
COc1ccc(NC(=O)Nc2ccc3c(c2)C(=O)N([C@@H](C)CO)C[C@H](C)[C@@H](CN(C)S(=O)(=O)c2ccc(C)cc2)OCCCC[C@H](C)O3)cc1	·	-70.0	101.8*	104.9*	34.1	-2.5	4.0
C[C@H]1CCCCO[C@@H](CN(C)Cc2ccc(C(F)(F)F)cc2)[C@@H](C)CN([C@@H](C)CO)C(=O)c2cc(NC(=O)Nc3ccc4c(c3)OCO4)ccc2O1	·	-53.9	87.6	·	·	·	·
C[C@@H]1CN([C@@H](C)CO)C(=O)c2cc(NC(=O)Nc3cccc4ccccc34)ccc2O[C@H]1CN(C)Cc1ccc(C(F)(F)F)cc1	-5.2	8.7	96.4*	106.2*	77.5	21.1	21.0
C[C@@H]1CN([C@@H](C)CO)C(=O)c2cc(NC(=O)Nc3ccccc3)ccc2O[C@@H]1CN(C)S(=O)(=O)c1cn(C)cn1	-2.6	22.9	32.6	·	·	·	·
C[C@@H]1CCCCO[C@@H](CN(C)C(=O)NC2CCCCC2)[C@@H](C)CN([C@@H](C)CO)C(=O)c2cc(NC(=O)CCC(F)(F)F)ccc2O1	14.7	-53.8	43.5	·	·	·	·
COC(=O)C[C@H]1CC[C@H]2[C@@H](COc3ccc(NS(=O)(=O)c4cccc(F)c4)cc3C(=O)N2C)O1	2.7	6.9	18.7	·	·	·	·
CC(C)NC(=O)N(C)C[C@@H]1Oc2ncc(C#Cc3ccc(F)cc3)cc2C(=O)N([C@@H](C)CO)C[C@H]1C	-0.8	8.9	-0.9	·	·	·	·
C[C@H](CO)N1C[C@H](C)[C@@H](CN(C)C(=O)Nc2ccc(-c3ccccc3)cc2)OCc2ccccc2-c2ccccc2C1=O	82.1	-40.1	·	·	·	·	·
COc1ccccc1S(=O)(=O)N(C)C[C@@H]1Oc2ncc(-c3ccc(C)cc3)cc2C(=O)N([C@@H](C)CO)C[C@@H]1C	0.9	-45.0	66.3	·	·	·	·
C[C@H](CO)N1C[C@H](C)[C@H](CN(C)S(=O)(=O)c2ccc(Cl)cc2)Oc2ccc(NC(=O)Nc3ccccc3)cc2CC1=O	5.2	-12.6	55.1	·	·	·	·
COc1ccc2c3c(n(C)c2c1)[C@@H](CO)N(C(=O)C1CCOCC1)CC31CCN(C(=O)Nc2cccc(F)c2)CC1	-1.5	-72.5	·	·	·	·	·
C[C@@H]1CCCCO[C@@H](CN(C)C(=O)NC2CCCCC2)[C@@H](C)CN([C@@H](C)CO)C(=O)c2cc(NS(=O)(=O)c3ccc(Cl)cc3)ccc2O1	3.3	-25.5	98.6*	103.3*	11.0	3.0	-17.3
Cc1cc(C(=O)Nc2cccc3c2O[C@H](CN(C)C)[C@@H](C)CN([C@@H](C)CO)C3=O)n(C)n1	-1.0	10.2	101.4*	10.2	24.1	-1.1	4.6
CN(C)C(=O)c1cccc(-c2ccc([C@H]3[C@@H](C#N)N(C(=O)C4CCC4)[C@H]3CO)cc2)c1	-3.0	-6.7	102.5*	-20.5	-7.9	-21.2	-29.6
O=C(NC[C@H]1[C@H](c2ccccc2)[C@@H](CO)N1C(=O)C1CC1)NC1CCCC1	-8.7	-62.9	117.1*	62.5	20.2	-1.7	5.1
COCC#Cc1ccc2c(c1)O[C@H](CN(C)C)[C@H](C)CN([C@H](C)CO)S2(=O)=O	0.4	14.9	-45.9	·	·	·	·
C[C@H]1CCCCO[C@H](CN(C)Cc2ccc(C(F)(F)F)cc2)[C@@H](C)CN([C@@H](C)CO)C(=O)c2cc(NC(=O)Nc3ccc4c(c3)OCO4)ccc2O1	·	-30.3	73.7	·	·	·	·
C[C@@H]1CN([C@H](C)CO)C(=O)c2cc(NS(=O)(=O)c3ccc(F)cc3)ccc2O[C@@H]1CN(C)Cc1ccc(C(F)(F)F)cc1	-7.9	9.1	68.9	·	·	·	·
CCC(=O)N1[C@@H]2c3ccc(C4=CCCC4)c(=O)n3C[C@H]1[C@H](CO)[C@H]2C(=O)N[C@@H](C)c1ccccc1	0.0	-8.1	72.9	·	·	·	·
C[C@@H]1CN([C@@H](C)CO)C(=O)c2cc(NC(=O)c3ccncc3)ccc2O[C@H]1CN(C)C(=O)Nc1ccc2c(c1)OCO2	·	12.5	14.1	·	·	·	·
CC(C)(C)[S@](=O)N1Cc2cc(C(=O)NCc3ccc4c(c3)OCO4)nc(-c3cccc(-c4cccnc4)c3)c2[C@@H]1CCO	·	-56.1	94.8	·	·	·	·
SMILES	C diff growth	Pf Dd2 inh	T cruzi growth-1	T cruzi growth-2	T cruzi growth-3	NIH3T3 tox	3T3 cytotox 2
Cc1noc(C)c1NC(=O)Nc1ccc2c(c1)CC(=O)N([C@H](C)CO)C[C@H](C)[C@H](CN(C)C(=O)Nc1ccc(F)cc1)O2	-1.7	21.0	8.8	·	·	·	·
CCCN(C)C[C@H]1Oc2ncc(C#CC3CC3)cc2C(=O)N([C@H](C)CO)C[C@@H]1C	3.9	-34.2	58.4	·	·	·	·
COc1ccc(-c2ccc3c(c2)[C@@H]2[C@@H](CCN2C(=O)C2CCCCC2)[C@@H](CO)N3C)cc1	-12.1	-61.7	99.0*	92.0	108.4*	6.2	106.1*
C[C@H]1CN([C@@H](C)CO)C(=O)c2cc(NS(=O)(=O)c3ccc(F)cc3)ccc2O[C@@H]1CN(C)Cc1ccc(C(F)(F)F)cc1	-2.5	8.2	54.8	·	·	·	·
Cc1ccc(S(=O)(=O)Nc2ccc3c(c2)C(=O)N([C@@H](C)CO)C[C@H](C)[C@H](CN(C)Cc2ccc(C(F)(F)F)cc2)O3)cc1	·	-6.0	99.3*	102.8*	100.4*	10.4	99.1*
Cc1noc(C)c1NC(=O)N(C)C[C@H]1Oc2c(NC(=O)c3ccncc3)cccc2C(=O)N([C@H](C)CO)C[C@H]1C	·	45.5	-93.9	·	·	·	·
CC(C)NC(=O)N1CCCCN2[C@H](CO)[C@H](c3ccc(C4=CCCC4)cc3)[C@@H]2C1	-5.6	18.4	117.0*	113.2*	105.9*	7.5	-8.2
O=C(N[C@H]1C=C[C@@H](CC(=O)N2CCc3ccccc3C2)O[C@H]1CO)C1CC1	·	-0.8	51.5	·	·	·	·
Cc1noc(C)c1NC(=O)N[C@@H]1CC[C@@H](CCNC(=O)C2CC2)O[C@@H]1CO	-2.7	-3.6	·	·	·	·	·
Cc1ccc(S(=O)(=O)N(C)C[C@@H]2Oc3ccc(NS(=O)(=O)c4ccc(Cl)cc4)cc3CC(=O)N([C@@H](C)CO)C[C@H]2C)cc1	-2.0	-68.7	37.2	·	·	·	·
COCC(=O)N1CCCCN2[C@H](C1)[C@H](c1ccc(-c3ccc(OC)cc3)cc1)[C@@H]2CO	-0.2	12.2	79.4	·	·	·	·
CC=Cc1ccc2n(c1=O)C[C@@H]1[C@@H](CO)[C@H](C(=O)N3CCc4ccccc4C3)[C@H]2N1CCC (mixture of isomers)	-0.6	-1.5	103.0*	29.7	-13.0	0.5	9.5
